Results filed as inconclusive are left out. Where a call stands in place of a potency, no number is given. Active and inactive are the calls of the source. The call rests on the fitted dose curve.
biological target: Retinoic acid receptor RXR-alpha (Homo sapiens) (UniProt P19793); assay: qHTS assay for small molecule agonists of retinoid X receptor alpha signaling (AID 588544); conditions: HEK293T RXRa-UAS-bla, beta-lactamase reporter, 18 h; series mostly up to 76.7 µM
Description: NIH Chemical Genomics Center [NCGC] U.S. Environmental Protection Agency [EPA] National Institutes of Environmental Health Sciences [NIEHS] National Toxicology Program [NTP] NCGC Assay Overview The Retinoid X receptor (RXR), a nuclear hormone receptor is expressed in liver, spleen, placenta, epidermis, central nervous system. These receptors are able to form homo and heterodimers with other nuclear receptors and due to this heterodimerizing ability, RXR functions as master regulators producing diverse physiological effects. Three subtypes of RXR exist; alpha, beta and gamma. Retinoid X receptor alpha (RXR-alpha) has potential roles in metabolic signaling pathways, skin alopecia, dermal cysts, cardiac development, insulin sensitization etc. Therefore screening environmental chemicals on RXR-alpha signaling can be used for the studies focused on such therapeutic applications.
NCGC Assay Protocol Summary Using a beta-lactamase reporter-gene under control of Retinoid X receptor--alpha (RXR-alpha) response element, a cell-based assay [GeneBLAzer (RXR-alpha -UAS-bla assay developed by Invitrogen] was used to measure RXR-alpha ligands signaling. GeneBLAzer RXR-alpha -UAS-bla HEK293T cells were used with assay medium containing 2% charcoal-stripped FBS. The assay was performed in clear bottom black Greiner 1536-well plates. 9-cis-retinoic acid was used in the screen as the positive control. Library compounds were measured for their ability to stimulate the reporter gene activity. Compounds were screened in a titration series in 1536-well format. The fluorescence intensity (405 nm excitation, 460/530 nm emission) was measured using an EnVision plate reader. Data was normalized relative to 9-cis-retinoic acid control (500 nM, 100%), and DMSO only wells (basal, 0%). Concentration-response titration points for each compound were fitted to the Hill equation yielding concentrations of half-maximal stimulation (EC50) and maximal response (efficacy) values. qHTS protocol for RXR-alpha beta-lactamase assay in agonist mode [Step] [Parameter] [Value] [Description] 1. Reagent; 6 uL; 2500 cells/well 2. Incubation; 37 C for 4 hrs 3. Compounds; 23 nL; 0.59 nM to 92 uM 4. Controls (9-cis-retinoic acid); 23 nL, - One column with dose response, start 38 uM, 1:3 dilutions in duplicates - Final concentrations of 500 nM and 50 nM in two columns 5. Incubation; 37 C for 18 hrs 6. Detection reagent; 1 uL of CCF4-dye 7. Incubation; RT for 2 hrs 8. Detection; Fluorescence; Envision plate reader

Chain of Retinoic acid receptor RXR-alpha (Homo sapiens) (P19793 whole entry, looked up): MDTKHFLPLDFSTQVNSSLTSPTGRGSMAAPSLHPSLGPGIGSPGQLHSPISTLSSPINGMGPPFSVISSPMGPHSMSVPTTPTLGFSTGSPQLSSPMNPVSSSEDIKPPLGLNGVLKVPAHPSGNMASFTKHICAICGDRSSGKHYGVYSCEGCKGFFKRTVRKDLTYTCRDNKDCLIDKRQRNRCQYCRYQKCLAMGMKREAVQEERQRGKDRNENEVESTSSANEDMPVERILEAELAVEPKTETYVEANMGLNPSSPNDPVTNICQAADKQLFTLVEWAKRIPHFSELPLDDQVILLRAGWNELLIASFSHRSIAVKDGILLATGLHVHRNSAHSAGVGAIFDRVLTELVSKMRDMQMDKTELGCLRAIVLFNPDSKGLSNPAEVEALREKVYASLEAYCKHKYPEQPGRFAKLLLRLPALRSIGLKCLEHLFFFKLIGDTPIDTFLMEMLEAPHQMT

Row | SMILES | Potency
1 | CCCCC(CC)COCCCN (stereo not given) | inactive
2 | CCCCC(CC)COC(=O)COc1ccc(Cl)cc1Cl (stereo not given) | inactive
3 | CC(=O)Nc1cccc(C)c1 | inactive
4 | CC(CCC(=O)O)(c1ccc(O)cc1)c1ccc(O)cc1 | inactive
5 | Cc1ccc(C(=O)O)cc1[N+](=O)[O-] | inactive
6 | C1CCCNCC1 | inactive
7 | O=[N+]([O-])c1cc(N(CCO)CCO)ccc1NCCO | inactive
8 | Oc1cc2c(cc1O)[C@H]1c3ccc(O)c(O)c3OC[C@@]1(O)C2 | inactive
9 | Nc1cc(C(=O)O)c(O)c(S(=O)(=O)O)c1 | inactive
10 | CC(C)OCC1CO1 (stereo not given) | inactive
11 | C/C(Cl)=C/CCl | inactive
12 | Oc1c(Cl)cc(Cl)c(Cl)c1Cl | inactive
13 | CCCCCCc1ccc(-c2ccc(C#N)cc2)cc1 | inactive
14 | CCCC(=O)OC(=O)CCC | inactive
15 | c1ccc2ncccc2c1 | inactive
16 | OCC(CBr)(CBr)CBr | inactive
17 | NC(=O)Nc1nc2ccccc2[nH]1 | inactive
18 | CC(=O)OC(C(=O)c1ccccc1)c1ccccc1 (stereo not given) | inactive
19 | CC(C)COC(=O)COc1cc(Cl)c(Cl)cc1Cl | inactive
20 | OC1CCCCC1 | inactive

Row | SMILES | Potency
21 | Cc1ccc(S(N)(=O)=O)cc1 | inactive
22 | CCCCCCN | inactive
23 | CCC(Cl)CC(Cl)C(Cl)C(Cl)C(Cl)C(C)Cl (stereo not given) | inactive
24 | c1ccncc1 | inactive
25 | O=[N+]([O-])c1ccccc1Nc1ccccc1 | inactive
26 | Oc1ccc2c(c1)OCO2 | inactive
27 | C=CC(=O)CC | inactive
28 | OCC(CO)(CBr)CBr | inactive
29 | CC(=O)OCc1ccc2c(c1)OCO2 | inactive
30 | Cc1cc(-c2ccc(N=Nc3cc(S(=O)(=O)O)c4ccccc4c3N)c(C)c2)ccc1N=Nc1cc(S(=O)(=O)O)c2ccccc2c1N | inactive
31 | CCOC(=O)C1OC1c1ccccc1 (stereo not given) | inactive
32 | C=C(C#N)C(=O)OCC | inactive
33 | Nc1cc([N+](=O)[O-])ccc1O | inactive
34 | Oc1cc(Cl)cc(Cl)c1Cl | inactive
35 | S=C(NC1CCCCC1)NC1CCCCC1 | inactive
36 | Nc1ccc(N=Nc2ccccc2)c(N)c1 | inactive
37 | Nc1ccc(N)c(Cl)c1 | inactive
38 | O=C(OCc1ccccc1)c1ccccc1O | inactive
39 | CC(=O)CC(=O)Nc1ccccc1 | inactive
40 | Cc1ccccc1OCC1CO1 (stereo not given) | inactive
